Source: PubChem (Broad Institute)
This is one part of a sample in which hits are shown more often than they occur.
miR-122 inh – activators of miR-122 sensor in Huh7 cells. actives 0.14% (n = 340,000). activation, % at 12.5 µM. Huh7 psiCHECK-miR122 Renilla luciferase sensor, 48 h;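 active = mean activation of 30% or more, with every replicate also reaching 30%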;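 also: 0% = median of neutral control wells and 100% = median of positive control wells; higher luciferase signal means stronger suppression of miR-122 activity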
Starred values were filed as active, the others as inactive.

SMILES | miR-122 inh
COc1ccc(C#Cc2cnc3c(c2)C(=O)N([C@@H](C)CO)C[C@H](C)[C@H](CN(C)CC2CCOCC2)O3)cc1 | 3.4
C[C@@H]1CN([C@@H](C)CO)C(=O)c2cc(NC(=O)NC3CCCCC3)ccc2O[C@@H]1CN(C)C(=O)Nc1ccc2c(c1)OCO2 | 32.4*
COCC#Cc1ccc2c(c1)O[C@@H](CN(C)C(=O)COC)[C@H](C)CN([C@H](C)CO)S2(=O)=O | 2.1
C[C@H](CO)N1C[C@H](C)[C@@H](CN(C)C)Oc2ncc(C#CC3CC3)cc2C1=O | 2.0
CNc1nc(NCCOc2ccccc2)c2sccc2n1 | 36.8*
OC(c1cc(C(F)(F)F)nc2c(Cl)cc(Cl)cc12)C1CCCCN1 (stereo not drawn) | 40.8*
Cc1ccc(S(=O)(=O)N(C)C[C@H]2Oc3cc(-c4cccc(F)c4)ccc3S(=O)(=O)N([C@@H](C)CO)C[C@H]2C)cc1 | -4.2
COCC(=O)N(C)C[C@@H]1Oc2cc(C#CC3CC3)ccc2S(=O)(=O)N([C@@H](C)CO)C[C@@H]1C | 2.4
C[C@@H]1CN([C@@H](C)CO)C(=O)c2cc(C#CCN(C)C)cnc2O[C@H]1CN(C)C(=O)Cc1ccncc1 | 3.5
CNC[C@H]1Oc2ncc(C#CCC3CCCC3)cc2C(=O)N([C@H](C)CO)C[C@H]1C | 4.4
C[C@H](CO)N1C[C@H](C)[C@H](CN(C)Cc2cccnc2)Oc2cc(C#C[C@@H](C)O)ccc2S1(=O)=O | 7.4
COCC#Cc1cnc2c(c1)C(=O)N([C@H](C)CO)C[C@@H](C)[C@H](CN(C)S(=O)(=O)c1cccc(OC)c1)O2 | 1.7
C[C@H](O)C#Cc1ccc2c(c1)O[C@H](CN(C)C)[C@H](C)CN([C@@H](C)CO)S2(=O)=O | 3.4
COc1ccc(-c2ccc3c(c2)O[C@H](CN(C)C(=O)c2ccccc2F)[C@@H](C)CN([C@@H](C)CO)S3(=O)=O)cc1 | -2.0
COc1ccc(-c2cnc3c(c2)C(=O)N([C@@H](C)CO)C[C@@H](C)[C@@H](CN(C)C(=O)C2CCOCC2)O3)cc1 | -1.3
CCCC(O)C#Cc1cnc2c(c1)C(=O)N([C@H](C)CO)C[C@H](C)[C@H](CN(C)S(=O)(=O)c1ccccc1)O2 (stereo partly drawn) | -0.9
COCC#Cc1cnc2c(c1)C(=O)N([C@H](C)CO)C[C@@H](C)[C@H](CN(C)C(=O)Nc1ccccc1OC)O2 | 2.4
C[C@@H]1CN([C@H](C)CO)S(=O)(=O)c2ccc(-c3ccccc3)cc2O[C@@H]1CN(C)C(=O)c1ccc2c(c1)OCO2 | 35.6*
C[C@H](CO)N1C[C@H](C)[C@@H](CN(C)C(=O)c2ccccc2F)Oc2ncc(C#Cc3ccc(F)cc3)cc2C1=O | -7.8
COc1ccc(S(=O)(=O)N(C)C[C@H]2Oc3cc(-c4ccccc4OC)ccc3S(=O)(=O)N([C@H](C)CO)C[C@H]2C)cc1 | -19.0
C[C@H]1CN([C@@H](C)CO)S(=O)(=O)c2ccc(C#CCC3CCCC3)cc2O[C@@H]1CN(C)C(=O)c1ccccn1 | -50.1
COCC(=O)Nc1ccc2c(c1)OC[C@@H](C)NC[C@@H](C)[C@@H](OC)CN(C)C2=O | 0.1
COCC#Cc1cnc2c(c1)C(=O)N([C@@H](C)CO)C[C@H](C)[C@H](CN(C)C(=O)Nc1ccc(OC)cc1)O2 | -22.6
CCC(=O)N(C)C[C@H]1Oc2ncc(C#C[C@@H](C)O)cc2C(=O)N([C@@H](C)CO)C[C@@H]1C | -3.0
CC(C)CC#Cc1cnc2c(c1)C(=O)N([C@H](C)CO)C[C@@H](C)[C@H](CN(C)C(=O)NC1CCCC1)O2 | -3.2
SMILES | miR-122 inh
CCCN(C)C[C@H]1Oc2cc(C#CC(C)C)ccc2S(=O)(=O)N([C@@H](C)CO)C[C@H]1C | -29.3
C[C@H](CO)N1C[C@H](C)[C@@H](CN(C)S(C)(=O)=O)Oc2ncc(-c3cccc(F)c3)cc2C1=O | -59.1
CC(C)CC#Cc1ccc2c(c1)O[C@@H](CN(C)C(=O)NC1CCCC1)[C@H](C)CN([C@H](C)CO)S2(=O)=O | -24.4
C[C@H](CO)N1C[C@H](C)[C@H](CN(C)C(=O)C2CCOCC2)Oc2ncc(-c3ccncc3)cc2C1=O | 3.1
COc1ccc(S(=O)(=O)N(C)C[C@@H]2Oc3cc(-c4cccc(F)c4)ccc3S(=O)(=O)N([C@H](C)CO)C[C@H]2C)cc1 | 39.3*
C[C@@H]1CN([C@H](C)CO)C(=O)c2cc(C#Cc3ccccc3)cnc2O[C@@H]1CN(C)Cc1ccccn1 | -0.3
Cc1ccc(S(=O)(=O)N(C)C[C@@H]2Oc3cc(-c4cccc(F)c4)ccc3S(=O)(=O)N([C@@H](C)CO)C[C@@H]2C)cc1 | 7.7
Cc1ccc(S(=O)(=O)N(C)C[C@@H]2Oc3ccc(NC(=O)Nc4ccc5c(c4)OCO5)cc3CC(=O)N([C@@H](C)CO)C[C@@H]2C)cc1 | -113.4
COc1cccc(NC(=O)N(C)C[C@@H]2Oc3cc(C#Cc4ccccc4)ccc3S(=O)(=O)N([C@H](C)CO)C[C@H]2C)c1 | 2.3
COCC(=O)N(C)C[C@@H]1Oc2cc(-c3cccc(F)c3)ccc2S(=O)(=O)N([C@@H](C)CO)C[C@H]1C | -2.2
Cc1cc(C(=O)Nc2cccc(O)c2)co1 | 35.7*
CC(C)NC(=O)N(C)C[C@H]1Oc2ncc(C3=CCCCC3)cc2C(=O)N([C@@H](C)CO)C[C@H]1C | -2.6
COc1cccc(-c2ccc3c(c2)O[C@@H](CN(C)C(=O)C2CCCCC2)[C@@H](C)CN([C@H](C)CO)S3(=O)=O)c1 | -0.4
CC(C)C#Cc1ccc2c(c1)O[C@@H](CN(C)C(=O)c1ccccc1)[C@H](C)CN([C@H](C)CO)S2(=O)=O | -17.7
COCC#Cc1ccc2c(c1)O[C@H](CN(C)C(=O)COC)[C@@H](C)CN([C@H](C)CO)S2(=O)=O | 0.9
CN1C(=O)c2cc(NC(=O)c3cccc(C(F)(F)F)c3)ccc2OC[C@H]2O[C@H](CC(=O)NCCN3CCCC3)CC[C@H]21 | 65.0*
C[C@H]1CN([C@@H](C)CO)C(=O)c2cc(/C=C/c3ccccc3)cnc2O[C@@H]1CN(C)S(=O)(=O)c1ccc(F)cc1 | 6.2
C[C@@H]1CN([C@H](C)CO)C(=O)c2cc(C#CCc3ccccc3)cnc2O[C@H]1CN(C)Cc1ccccn1 | 5.3
COc1ccc(S(=O)(=O)N(C)C[C@H]2Oc3cc(C#CC4CC4)ccc3S(=O)(=O)N([C@H](C)CO)C[C@H]2C)cc1 | -134.5
COc1cccc(C#Cc2ccc3c(c2)O[C@H](CN(C)C(C)=O)[C@H](C)CN([C@H](C)CO)S3(=O)=O)c1 | 5.0
C[C@H]1CN([C@@H](C)CO)S(=O)(=O)c2ccc(-c3cncnc3)cc2O[C@H]1CN(C)Cc1ccccc1 | -4.9
COCC(=O)N(C)C[C@@H]1Oc2cc(-c3cncnc3)ccc2S(=O)(=O)N([C@H](C)CO)C[C@H]1C | -2.9
COc1ccc(C(=O)Nc2ccc3c(c2)OC[C@@H](C)N(C)C[C@@H](C)[C@@H](OC)CN(C)C3=O)cc1 | -1.2
C[C@H](CO)N1C[C@H](C)[C@@H](CN(C)Cc2ccc(-c3ccccc3)cc2)Oc2ccc(NC(=O)Cc3ccccc3)cc2CC1=O | 34.8*
C[C@H]1CN([C@@H](C)CO)C(=O)c2cc(C#CC3(O)CCCC3)cnc2O[C@H]1CN(C)C(=O)C1CCCCC1 | -1.3
COc1cc(-c2nnc3sc(C4CCCCC4)nn23)cc(OC)c1OC | 32.1*
